Wee1 degr inh: Wee1 degradation inhibitors, primary screen, cell-based, HeLa, Wee1K328M-luciferase, luminescence | Wee1-like protein kinase (Homo sapiens), P30291 | HeLa Luc-Wee1K328M stability; 100% = proteasome inhibitor MG132 effect | reporter increase, % at 5 µM | actives 1.2% (n = 220,000) | AID 1321, 2008;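 active = activation above the mean of all tested compounds plus 3 SD, set per screening run, cut at about 8.8% in these data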;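 also: cells exposed to compound for 20 h before luminescence read; 0% = DMSO alone and 100% = MG132 at 30 µM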
PKD1 inh: inhibitors of human PKD1 kinase, biochemical, fluorescence polarization | PKD1 kinase fluorescence polarization assay | inhibition, % (no concentration beside the values) | actives 0.056% (n = 200,000) | AID 797, 2007; in the data active = inhibition above about 50%
Target sequence (Q15139 whole entry, looked up): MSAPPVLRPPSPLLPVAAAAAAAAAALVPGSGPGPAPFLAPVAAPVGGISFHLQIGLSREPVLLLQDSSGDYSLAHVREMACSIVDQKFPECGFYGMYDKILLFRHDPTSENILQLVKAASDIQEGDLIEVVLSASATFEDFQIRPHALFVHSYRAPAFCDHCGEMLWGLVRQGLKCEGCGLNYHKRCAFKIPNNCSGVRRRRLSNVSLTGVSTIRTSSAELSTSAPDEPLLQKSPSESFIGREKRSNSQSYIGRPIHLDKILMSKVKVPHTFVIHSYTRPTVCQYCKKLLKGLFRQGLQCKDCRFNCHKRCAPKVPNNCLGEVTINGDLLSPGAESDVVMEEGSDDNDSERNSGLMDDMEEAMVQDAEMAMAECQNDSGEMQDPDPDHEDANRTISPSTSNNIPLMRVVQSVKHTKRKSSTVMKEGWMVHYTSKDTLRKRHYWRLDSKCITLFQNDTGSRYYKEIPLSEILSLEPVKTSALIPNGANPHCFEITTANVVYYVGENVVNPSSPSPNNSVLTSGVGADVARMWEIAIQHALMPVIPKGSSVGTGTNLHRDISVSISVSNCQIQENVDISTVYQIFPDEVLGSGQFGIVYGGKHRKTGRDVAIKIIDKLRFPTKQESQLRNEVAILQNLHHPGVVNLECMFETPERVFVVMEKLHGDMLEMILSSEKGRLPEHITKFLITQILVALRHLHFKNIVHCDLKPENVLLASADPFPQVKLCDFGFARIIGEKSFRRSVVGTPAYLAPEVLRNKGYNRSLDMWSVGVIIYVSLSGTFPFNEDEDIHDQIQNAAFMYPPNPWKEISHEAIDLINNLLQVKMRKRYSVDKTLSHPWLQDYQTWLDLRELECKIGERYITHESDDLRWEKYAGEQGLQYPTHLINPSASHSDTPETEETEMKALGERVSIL
Arbovirus anti: antivirals against arbovirus infection, primary screen, cell-based, full library, 10K replicate subset; arbovirus infection cell-based antiviral screen; inhibition, % at 10 µM; actives 0.37% (n = 200,000); AID 1251, 2008; in the data active = inhibition above about 30%
HMGR II inh: inhibitors of E. faecalis class II HMGR, primary screen, biochemical, Enterococcus faecalis | HMG-CoA reductase (Enterococcus faecalis, mvaE) | purified E. faecalis HMGR, NADPH absorbance 340 nm kinetic | inhibition, % at 10 µM | actives 0.41% (n = 190,000) | AID 1066, 2008;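 active = inhibition above a set limit, the median over all tested compounds plus 3 SD, cut at about 9.5% in these data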;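 also: enzyme runs in reverse so mevalonate oxidation gives rising NADPH absorbance; 0% = complete reaction with DMSO and 100% = background rate lacking mevalonate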
Hsp70 activator: Hsp70 transcriptional activators, primary screen, cell-based, HeLa, Hsp70 promoter luciferase, luminescence, 10 µM; HeLa Hsp70 promoter luciferase reporter; scaled: vehicle 0, proteasome-inhibitor control 100%; activation, % at 10 µM; actives 0.04% (n = 200,000);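 active = activation above the mean across all tested compounds plus 3 SD, cutoff set per campaign, cut at about 5.5% in these data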;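 also: 100% = MG132 at 30 µM as the positive control and 0% = DMSO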
Starred values were filed as active, the others as inactive; nt = no result shown. This is a sample that favours compounds with a hit; in the whole collection about 2% have one here.

SMILES | Wee1 degr inh | PKD1 inh | Arbovirus anti | HMGR II inh | Hsp70 activator
O=C(c1ccccc1)C1CN(Cc2ccccc2)CCC1(O)c1ccccc1 (configuration not stated) | 5.1 | -7.7 | -3.5 | -7.1 | 0.5
CC(NC(=O)c1cccs1)c1nnc(SCc2ccc(Cl)cc2Cl)n1C (configuration not stated) | -0.1 | -5.6 | 77.0* | -5.2 | -0.3
CN(c1ccc(C(=O)N2CCCCC2)cc1)S(=O)(=O)c1ccccc1 | 1.3 | -4.4 | 2.1 | 31.0* | -0.5
Cc1cccc(CC(=O)Nc2cc(=O)n(C)c(=O)n2C)c1 | 2.9 | -0.6 | 1.7 | -3.4 | -0.2
CCC(C)(C)C(=O)Nc1cc([N+](=O)[O-])ccc1F | 0.7 | 2.1 | -0.8 | 12.1* | 1.0
O=C(NC(=O)c1ccccc1Cl)Nc1ccc(-c2cnco2)cc1 | 10.0* | nt | nt | nt | nt
COc1cccc(NC(=O)CSc2nc3c(sc4ccccc43)c(=O)n2CCN(C)C)c1 | -1.1 | -10.1 | 5.4 | -2.8 | 0.2
O=C(COC(=O)[C@H](Cc1ccccc1)NC(=O)c1ccco1)NC(c1ccccc1)c1ccccc1 | 5.4 | -4.4 | -2.9 | -2.7 | 0.5
COC(=O)c1cc(=O)n(-c2ccc(F)cc2)c(=Nc2ccc(F)cc2)s1 | -2.1 | -14.6 | -31.5 | 11.2* | 1.3
Cc1ccc2[nH]c(=O)c(COC(=O)C3CCCCC3)cc2c1 | -2.2 | nt | nt | nt | nt
CCOc1ccc(CNc2cccc(SC)c2)cc1 | -0.2 | -4.2 | -10.3 | 2.1 | -0.4
O=c1cc(CN2CCN(C/C=C/c3ccccc3)CC2)c2cc(O)c(-c3ccccc3)cc2o1 | -1.0 | -3.2 | -1.4 | -2.7 | -0.3
COC(=O)CSC1=NS(=O)(=O)c2ccccc21 | 1.1 | -1.3 | -3.1 | 1.2 | -0.1
Cc1cc2cc(CNC(=O)Nc3ccccc3)ccc2[nH]1 | -2.9 | -2.5 | 10.7 | 1.7 | 0.0
O=C(Nc1ccc2c(c1)C(=O)N(c1ccccc1)C2=O)C1CCCO1 (configuration not stated) | 0.9 | -2.2 | 7.5 | 12.4* | 0.2
CCOC(=O)c1ccc(NC(=O)Nc2ccc(F)cc2)cc1 | 10.1* | 5.4 | 22.1 | -2.9 | 0.1
O=C(NCC(=O)N1CCN(S(=O)(=O)/C=C/c2ccccc2)CC1)c1ccccc1F | -1.9 | -0.8 | 9.1 | 0.8 | -0.3
Cc1ccc(N2C(=O)C3C(c4ccccc4)N4CCCN4C3(C)C2=O)cc1 (configuration not stated) | 2.8 | 6.5 | -5.7 | -6.8 | -0.3
CCn1c2ccccc2c2cc(N=C3SC(CC(=O)Nc4ccccc4)C(=O)N3C)ccc21 (configuration not stated) | 17.0* | -9.4 | -0.7 | -5.8 | -0.5
O=C1CN(S(=O)(=O)c2cc(Cl)ccc2Cl)CCN1 | -0.1 | 5.5 | -3.3 | -3.5 | -0.4
C=CCn1cnc2c(nnn2-c2ccc(Cl)cc2)c1=O | -2.4 | -4.8 | 21.8 | 15.6* | -0.1
Cn1c(COc2cccc3ccccc23)nnc1SCC(=O)OC1CCCCC1 | 9.5* | nt | nt | nt | nt
CCn1ccc(C(=O)NC2=C(C#N)CCC2)n1 | 9.7* | -10.3 | 7.7 | -6.8 | -0.3
CCOC(=O)CC(=O)CSc1nc2c(sc(=S)n2-c2ccc(OCC)cc2)c(=O)[nH]1 | -2.6 | -19.3 | 59.7* | -3.1 | 0.0
Cc1nnc(SCC(=O)N2CCCC2)n(N)c1=O | -0.7 | -3.1 | 15.3 | 10.5* | -0.2
Cc1ccc(C)c(NNC(N)=S)c1 | -1.8 | -4.3 | -7.9 | -3.7 | -0.3
Cn1nc(-c2ccc(OCC(=O)NCC3CCCO3)cc2)c2ccccc2c1=O (configuration not stated) | 9.6* | -1.4 | 6.7 | -2.9 | 0.0
Cc1ccc2c(c1)c1c(n2CC(O)Cn2c(C)nc3ccccc32)C(=O)CCC1 (configuration not stated) | -0.6 | 1.3 | 37.1* | -1.1 | -0.3
O=C(NCc1ccccc1)Nc1cccn(Cc2ccccc2Cl)c1=O | 3.0 | -2.6 | -3.6 | -4.8 | 0.0
CN(C)Cc1c(O)c(Cl)cc2c3c(c(=O)oc12)CCCC3 | -0.8 | -1.2 | 32.5* | -0.9 | -0.3

Source: PubChem BioAssay (several laboratories)
